The campaign covered roughly 11,000 compounds. About 310 (2.8%) were called active. Cut-off read from the data, not from the text of the source: active = activity change below about -85%; inactive = the rest. The entries come from a sample that favours actives as a whole.
These molecules were tested on intestinal alkaline phosphatase [Mus musculus] (assay: mouse intestinal phosphatase enzyme activation – biochemical, luminescence, single concentration, confirmation (AID 434970)). Details: purified mouse IAP, CDP-Star luminescence, 30 min, at 10 µM; activation factor: measured here: IAP activation factor, stronger effect = higher value; activity change, negative = activation: stronger effect = lower value.

SMILES | activation factor | activity change, negative = activation
Cc1cc(C)n(CCCN2CCC(C(=O)Nc3cccc(-c4cccc(F)c4)c3)CC2)n1 | 3.01 | -202% (active)
FC(F)Oc1ccc(NC(=S)NC2CCSc3ccccc32)cc1 (stereo not given) | 2.75 | -175% (active)
COc1ccc(C2C(C(=O)Nc3ccccc3)=C(C)N=C3SCC(=O)N32)cc1 (stereo not given) | 0.843 | 15.7% (inactive)
Cc1cc2nc(C)n(CCCNC(=O)Nc3cccc4ccccc34)c2cc1C | 2.18 | -118% (active)
COc1ccc(Cl)cc1C(=O)Nc1ccc2c(c1)OCO2 | 1.1 | -10.2% (inactive)
CCOCCCNC(=O)c1ccccc1SCC | 1.04 | -4% (inactive)
S=C(Nc1ccc(Br)cc1)NC1CCCCC1 | 1.71 | -70.7% (inactive)
Cc1cc(Br)cc2c1NC(=O)C2(c1c(C)n(C)n(-c2ccccc2)c1=O)c1c(C)n(C)n(-c2ccccc2)c1=O | 1.02 | -2.5% (inactive)
CCN(CC)C(=O)[C@H]1CC(CC(=O)NC/C=C(\C)CCC=C(C)C)C(=O)N2CCc3c([nH]c4ccc(OC)cc34)[C@]12C (stereo not given in full) | 1.25 | -24.9% (inactive)
CCCCOC(=O)c1ccc(NC(=O)Nc2ccc(OC)c(OC)c2)cc1 | 1.64 | -63.5% (inactive)
COc1ccc(OC)c(S(=O)(=O)N2CCC(C(=O)NC(C)c3ccccc3)CC2)c1 (stereo not given) | 1.03 | -3.4% (inactive)
O=C(c1ccc(Cn2c(=O)[nH]c3ccccc3c2=O)cc1)N1CCN(c2ccc(F)cc2)CC1 | 1 | 0.05% (inactive)
O=C(Nc1cccc(Cl)c1)Nc1cccc(Cl)c1 | 3.21 | -221% (active)
CCOc1ccc(CN2CCC(n3nccc3NC(=O)CCCc3ccccc3)CC2)cc1 | 1.83 | -83% (inactive)
CC(C)c1ccc(NC(=S)NC2CCCCCC2)cc1 | 1.39 | -38.9% (inactive)
COc1cccc(NC(=O)C2CCN(Cc3cnn(-c4ccccc4)c3-n3cccc3)CC2)c1 | 2.01 | -101% (active)
CC[C@]12c3[nH]c4cc(-c5ccco5)ccc4c3CCN1C(=O)[C@@H](CC(=O)NC(C)(C)C)C[C@@H]2C(=O)N1CCN(C(=O)C2CC2)CC1 | 0.984 | 1.6% (inactive)
COc1ccc(C2C(C(=O)N3CCCC3)c3cc(OC)c(OC)cc3C(=O)N2C)cc1 (stereo not given) | 0.989 | 1.1% (inactive)
O=C(c1ccco1)N1CCN(CC(O)Cn2c3ccccc3c3ccccc32)CC1 (stereo not given) | 0.97 | 2.95% (inactive)
CCCN(/C=N/c1sc2c(c1C#N)CCCCC2)CCC | 0.953 | 4.7% (inactive)

SMILES | activation factor | activity change, negative = activation
C#CCOCCOCCOCCNc1nc(N2CCN(C(=O)CCCCCCCCCCNC(=O)Cn3cc(C[C@@H](C)O)nn3)CC2)nc(N2CCN(C(=O)CCCCCCCCCCNC(=O)[C@@H]([C@H](C)CC)n3cc(CCCCCN)nn3)CC2)n1 | 5.59 | -459% (active)
C=CCC1[C@H](C)[C@H]2[C@@H]3CC[C@@H](C3)[C@H]2CN1S(=O)(=O)c1ccc(C)cc1 (stereo not given in full) | 1.12 | -11.8% (inactive)
CCC(C)(C)NC(=O)C(c1ccccc1)N(C(=O)c1csnn1)C1CC1 (stereo not given) | 0.99 | 1% (inactive)
Nc1ncnc2c1ncn2[C@@H]1O[C@H](CNS(=O)(=O)c2cc(S(=O)(=O)c3ccccc3)cs2)[C@@H](O)[C@H]1O | 1.08 | -7.65% (inactive)
CCOC(=O)c1c(NC(=O)CSc2nnc(CNc3ccc(F)cc3)o2)sc(C(C)=O)c1C | 0.797 | 20.2% (inactive)
OC[C@@H]1[C@@H](c2ccccc2)C(c2ccc(F)cc2)=NN1c1ccccc1 | 1.65 | -64.5% (inactive)
Cc1ccc(NC(=O)CN(C)C(=O)CCCN2C(=O)c3ccccc3C2=O)cc1 | 1.04 | -3.95% (inactive)
CCOc1ccc(-n2c(SCC(=O)NCc3ccco3)nc3c(c2=O)SCC3)cc1 | 0.865 | 13.5% (inactive)
CC(=O)c1cccc(NC(=O)Nc2cccnc2)c1 | 1 | -0.35% (inactive)
CC(=O)c1ccc(NC(=O)Nc2ccc3c(c2)N(C)C(=O)CS3)cc1 | 1.28 | -28.4% (inactive)
CN1CC(COCc2ccccc2)Oc2ccccc2S1(=O)=O (stereo not given) | 1.04 | -4.4% (inactive)
COc1ccc(NC(=O)NCc2ccncc2)cc1 | 1.01 | -0.85% (inactive)
C#CCOCCOCCOCCNc1nc(N2CCN(C(=O)CCCCCCCCCCNC(=O)[C@H]([C@@H](C)CC)n3cc(CCCCN=C(N)N)nn3)CC2)nc(N2CCN(C(=O)CCCCCCCCCCNC(=O)[C@H](CCCN=C(N)N)n3cc(C[C@@H](C)CC)nn3)CC2)n1 | 9.52 | -852% (active)
c1ccc(NC2=NCCCCS2)cc1 | 1.06 | -5.6% (inactive)
CCN(CC)CCNC(=O)Cn1nc(-c2ccccc2)c2ccccc2c1=O | 0.954 | 4.6% (inactive)
CC(Sc1nc2ccccc2n1C)C(=O)NC(c1ccccc1)c1ccccc1 (stereo not given) | 0.982 | 1.75% (inactive)
CC(C)C(OC(=O)c1ccco1)C(=O)NC1CCCCC1 (stereo not given) | 0.964 | 3.65% (inactive)
COc1ccc(C2C(C#N)=C(N)N(c3sc4c(c3C#N)CCCC4)C3=C2C(=O)CC(C)(C)C3)cc1OC (stereo not given) | 0.851 | 14.9% (inactive)
S=C(NCc1cccnc1)Nc1cc(Cl)cc(Cl)c1 | 1.38 | -38.4% (inactive)
CCOC(=O)C1=CN(Cc2ccco2)S(=O)(=O)N(CC)C1c1ccc(C(F)(F)F)cc1 (stereo not given) | 0.893 | 10.7% (inactive)

SMILES | activation factor | activity change, negative = activation
COc1ccc(N2C(=O)CCC(C(=O)NCc3cccnc3)C2c2ccc(OC)c(OC)c2)cc1 (stereo not given) | 0.977 | 2.3% (inactive)
COc1ccccc1CC(=O)N(CCC#N)CCC#N | 0.913 | 8.65% (inactive)
NS(=O)(=O)c1ccc(N2N=C(c3ccccc3)CC2c2ccccc2)cc1 (stereo not given) | 1.6 | -59.6% (inactive)
Cc1ccc2c(c1)nnn2C1CCN(S(C)(=O)=O)CC1 | 0.904 | 9.55% (inactive)
CC(CN1CCN(C)CC1)OC(=O)c1ccc(Cl)cc1 (stereo not given) | 0.929 | 7.05% (inactive)
COc1ccc2cc(C[C@@H]3CC[C@@H](CO)O3)ccc2c1 | 1.04 | -4.15% (inactive)
Cc1cccc(NC(=S)NC2CCSc3ccccc32)c1 (stereo not given) | 3.43 | -242% (active)
CCCCNC(=S)Nc1ccc(Oc2ccccc2)cc1 | 1.71 | -70.5% (inactive)
C[C@H](CO)N1C[C@H](C)[C@@H](CN(C)C(=O)Nc2ccc3c(c2)OCO3)Oc2ccc(NC(=O)Nc3ccc4c(c3)OCO4)cc2C1=O | 1.75 | -74.9% (inactive)
CCN(C1CCCCC1)S(=O)(=O)c1cc(C)ccc1OC | 1.04 | -4.35% (inactive)
O=C(NCC1CCN(Cc2cccc(Cl)c2)CC1)Nc1ccc(Cl)cc1 | 1.9 | -89.5% (inactive)
COc1ccc(NC(=S)NCC2CCCO2)c(OC)c1 (stereo not given) | 0.95 | 4.95% (inactive)
CC(C)(C)c1ccc(NC(=O)NC2CCCc3ccccc32)cc1 (stereo not given) | 3.53 | -253% (active)
COc1ccc(C2CC(c3ccc(C(F)(F)F)cc3)=NN2c2ccc(S(N)(=O)=O)cc2)cc1 (stereo not given) | 1.37 | -36.7% (inactive)
O=C(NCC1CCN(Cc2cccc(Cl)c2)CC1)Nc1ccccc1Cl | 2.17 | -118% (active)
Cc1ccc(NC(=O)NCCCc2ccccc2)cc1 | 1.29 | -28.6% (inactive)
CCN(CC)CCNC(=O)c1ccc(NC(=O)Nc2cccc3ccccc23)cc1 | 2.6 | -160% (active)
CCN1CCN(C(=O)CN(c2ccccc2C)S(C)(=O)=O)CC1 | 1.04 | -3.5% (inactive)
COc1ccc(C2CC(c3ccc(Cl)cc3)=NN2c2ccc(S(N)(=O)=O)cc2)cc1 (stereo not given) | 1.6 | -59.8% (inactive)
Cc1cc(C)cc(NC(=O)Nc2ccc(N3CCCCC3)cc2)c1 | 1.16 | -15.9% (inactive)
